The panel holds about 79,000 compounds, 15% with a hit somewhere; the sample as a whole holds those more often. A number with no mark means an inactive call. The source made the active and inactive calls. Rule as the data show it: active = growth inhibition above about 70%; inactive = the rest.
test: NCI Yeast Anticancer Drug Screen. Data for the sgs1 mgt1 strain (AID 161);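 also: 0% = growth of cultures given vehicle only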; details: S. cerevisiae sgs1 mgt1 strain, at 50.0 µM, stronger effect = higher value
Method in brief: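 Test agents were incubated with a DNA-repair-mutant yeast strain. Growth was then read and compared against vehicle-treated controls.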

Compound | growth inhibition
CCOC(=O)CN(C)C#N | -44%
O=CNC1(c2ccccc2)CCCCC1 | -12.2%
Cc1nn(C(=O)c2ccncc2)c2c1C(c1ccccc1[N+](=O)[O-])SC(N)=N2 (stereo not given) | 40.1%
NC(=O)c1[nH]nc(C2OC(CO)C(O)C2O)c1O (stereo not given) | 7.35%
CC(C)c1ccc2c(c1)CCC1C(C)(C)[C@@H](O)CC[C@]21C (stereo not given in full) | -23.2%
NC(=O)c1ccc[n+](-c2ccc([N+](=O)[O-])cc2[N+](=O)[O-])c1 | 80.2% (active)
CCSC(=S)S(=O)(=O)c1ccc(C)cc1 | 89.5% (active)
NC(=O)c1ccc2c(c1)-c1nc-2nc2[n-]c(nc3nc(nc4[n-]c(n1)c1ccc(C(N)=O)cc41)-c1ccc(C(N)=O)cc1-3)c1ccc(C(N)=O)cc21.[Co+2] | 1.8%
Cc1cc(O)c2c(c1)C(=O)c1c(-c3ccc(O)c4c3C(=O)c3c(O)c(C)cc(O)c3C4=O)ccc(O)c1C2=O | -17.1%
CNC(=O)OCc1c(COC(=O)NC)c(C)n(-c2ccccc2)c1C | -24.2%
CCOC(=O)Nc1cc(Cl)c2nnn(C(=O)OCC)c2n1 | 97.9% (active)
C=C1N(c2cc(OC)c(OC)c(OC)c2)C(=O)OC12CCCCC2 | 0.2%
CCOC(=O)C(C(=O)OCC)C(=O)C(C)(C)C | 0.7%
CN(C)c1ccc(/C=N\NC(=S)NCCCN2CCN(CCCNC(=S)N/N=C/c3ccc(N(C)C)cc3)CC2)cc1 | 5.45%
Cc1c(Cl)ccc([N+](=O)[O-])c1Cl | -3.35%
CS(=O)(=O)OCCCCOS(=O)(=O)CF | -31.4%
O.O.[Cl][Pt+2][Cl].[NH-]CC1(C[NH-])CCCCC1 | 11.8%
COc1ccc2c(c1)CCN1CCc3ccccc3CC21 (stereo not given) | 58.5%
CC12CCC[C@@](C)(C(=O)OC3OC(CO)C(O)C(O)C3O)[C@H]1CCC13CC4CC(OC4(CO)[C@H]1O)[C@@H]23 (stereo not given in full) | -20.9%
O=C1CN(c2cccc(C(F)(F)F)c2)C(=O)CN1CCN1CC(=O)N(c2cccc(C(F)(F)F)c2)CC1=O | -3.55%

Compound | growth inhibition
CN(c1ccc(Br)cc1)c1nc(N)nc(N)c1N=O | 5.05%
CCOC(=O)C(NC(=O)OC(C)(C)C)C(=O)OCC | -33.1%
NC(=S)N/N=C/c1ccccc1S(=O)(=O)O | -9.75%
CNC(=O)c1ccccc1S(=O)Cc1ccc(Br)cc1 (stereo not given) | -17.6%
OCC1OC(n2cnc3c(NCc4ccccc4)ncnc32)C(O)C1O (stereo not given) | 3.2%
Cn1c(-c2ccc(/C=N/N=C(N)N)cc2)c[n+]2ccccc12 | 4%
O=C(Cc1ccccc1)NC(=O)Nc1ccccc1 | -8.4%
O=c1[nH]c2c(Br)cccc2c2ccccc12 | 11.8%
Cc1c(Cl)cccc1NC(=O)Sc1ccc(C(C)(C)C)cc1 | 12.5%
O=C1c2ccccc2C(=O)c2c1nnn2-c1ccccc1 | 21.2%
COC(=O)c1cc(C)c2c3ccccc3n(C)c2c1C(=O)OC | -8.9%
Oc1cccc(CCc2ccccn2)c1 | -11.3%
O=C(c1ccccc1)c1cc[n+]([O-])cc1 | -18%
C#CCn1cnc2c1c(=O)n(C)c(=O)n2C | -7.35%
O=C(O)C(O)C(O)C(O)C(O)C(O)CO.[NH-]C1CCCCC1[NH-].[Pt+2] (stereo not given) | -30.4%
CC(=O)/C=C1\N(C)c2ccccc2C1(C)C | -2.05%
COC(=O)c1c2cccccc-2c(C(=O)OC)c1N | 28.8%
CC[N+](C)(CC)c1cccc(OC(=O)N2CCCCC2)c1 | 16.4%
Cc1cc2c(=O)c(C(=O)O)c[nH]c2cc1-n1cccc1 | 45%
O=C1c2ccccc2C(=O)N1C/C(Cl)=C/Cl | -11.4%
